An excerpt weighted towards active compounds, which were near 19% of everything screened.
TDP1 block: inhibitors of human tyrosyl-DNA phosphodiesterase TDP1; Q9NUW8; recombinant TDP1, AlphaScreen DNA substrate cleavage; Potency, µM (top dose mostly 130 µM), usual class: inhibitors; 350,000 tested, 0.28% active; AID 485290; also: nearly all actives have a fitted effect of over 40% in size
Target sequence (Q9NUW8 whole entry, looked up): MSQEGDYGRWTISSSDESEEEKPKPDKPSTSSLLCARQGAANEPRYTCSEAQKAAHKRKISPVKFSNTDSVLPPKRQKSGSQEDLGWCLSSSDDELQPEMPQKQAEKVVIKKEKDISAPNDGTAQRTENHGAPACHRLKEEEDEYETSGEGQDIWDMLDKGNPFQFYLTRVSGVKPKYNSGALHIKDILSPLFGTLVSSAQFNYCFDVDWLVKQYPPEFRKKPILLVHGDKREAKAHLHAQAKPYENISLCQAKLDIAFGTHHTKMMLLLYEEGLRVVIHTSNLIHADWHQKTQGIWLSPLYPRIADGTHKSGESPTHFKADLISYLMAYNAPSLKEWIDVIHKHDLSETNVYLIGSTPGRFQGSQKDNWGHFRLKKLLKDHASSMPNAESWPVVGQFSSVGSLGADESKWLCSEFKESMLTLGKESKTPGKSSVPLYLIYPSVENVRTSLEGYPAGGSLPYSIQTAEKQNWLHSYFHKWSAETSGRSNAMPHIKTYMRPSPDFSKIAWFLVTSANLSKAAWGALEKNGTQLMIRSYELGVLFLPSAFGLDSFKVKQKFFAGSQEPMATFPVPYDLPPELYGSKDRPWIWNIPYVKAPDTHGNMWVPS
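Enzyme-compound mixtures sat 15 min at room temperature, followed by a 5 min reaction with 15 nM final substrate and 10 min with AlphaScreen beads. Recombinant human Tdp1 was used at 1 nM final.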
HepG2 viability: counter-screen for TGF-b inhibitors: cytotoxicity in HepG2 cells. HepG2 CAGA-GFP viability, ATP luminescence, 18 h. Potency, µM (top dose mostly 46.1 µM), actives largely listed as cytotoxic. 410,000 tested, 0.76% active
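CellTiter-Glo luminescence gave cytotoxicity after 18 hours at 37 degrees C. The cells were HepG2 CAGA-GFP in 1% FBS DMEM, stimulated with 500 pg/mL TGF-beta after compound addition. %Activity was normalised to no-cell wells (complete cell-killing) and DMSO (no toxicity), and curves were fitted and classified.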
DT40 TDP1 CPT: growth inhibition of DT40 Tdp1-/-;hTDP1 cells with camptothecin (screen for TDP1 inhibitors); chicken DT40 Tdp1-/-;hTDP1 cells + 20 nM CPT, ATP luminescence, 48 h; Potency, µM (titrated, usually from 46.2 µM), most hits filed as inhibitors; 420,000 tested, 12% active; also: nearly all actives have a fitted effect of over 55% in size
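Cell growth measured by CellTiter-Glo luminescence after a minimum 48 h, 37 C compound exposure with 20 nM CPT in Tdp1-knockout DT40 cells stably expressing hTDP1, seeded 400/well; qHTS titration format.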
IL1B secr inh: blocks inflammasome-driven IL-1 beta release | THP-1 LPS/ATP IL-1B secretion, AlphaLISA, 16 h; stronger effect = lower value | activity change, % at 57.5 µM | 360,000 tested, 4.7% active | AID 743279; in the data active = activity change below about -50%; inconclusive = mostly about -30% to -49%
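Secreted IL-1B measured by AlphaLISA bead assay after 16 h compound exposure of THP-1 cells; compounds (final up to 57.5 uM) added 1 h before LPS (250 ng/mL) and ATP (1.25 mM) stimulation; lower signal means less secretion.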
TDP1 cell noCPT: qHTS for Inhibitors of human tyrosyl-DNA phosphodiesterase 1 (TDP1): qHTS in cells in absence of CPT | Potency, µM (titrated, usually from 46.2 µM), most hits filed as inhibitors | 420,000 tested, 15% active | DT40 Tdp1-/- hTDP1 cells, no CPT, ATP luminescence, 48 h; also: nearly all actives have a fitted effect of over 55% in size
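Luminescent ATP content (CellTiter-Glo) served as the growth readout. Knockout chicken DT40 cells expressing human TDP1 were exposed to compounds without camptothecin for a minimum 48 hr at 37 °C.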
TGFb inhibitor: blocks TGF-b signaling; HepG2 CAGA-GFP TGF-b/SMAD3 reporter, GFP fluorescence, 18 h; TGF-beta stimulated, 500 pg/mL final; Potency, µM (highest dose often 46.1 µM), usual class: inhibitors; 410,000 tested, 1.2% active; AID 588855; also: nearly all actives have a fitted effect of over 65% in size
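Read-out: total well GFP (ex488/em500-530) summed from mean per-cell fluorescence. Cells: HEPG2 CAGA-GFP, 1% FBS DMEM, 18 h at 37 degrees C with 500 pg/mL final TGF-beta. Unstimulated wells served as the full-inhibition control; stimulated DMSO wells = 0%.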
Hits are given with their value; 0 = inactive; ? = inconclusive; - = no result shown; [ ] = another dose, or the depositor's remark. Unless noted, calls follow the shape of the dose curve; as a rule, active = well fitted curve in the direction sought with a large enough effect; inconclusive = small, poorly fitted or top-dose-only effect, or another doubt; inactive = no such curve, though single readings can be large; an effect the other way counts as inactive or inconclusive.

SMILES | TDP1 block | HepG2 viability | DT40 TDP1 CPT | IL1B secr inh | TDP1 cell noCPT | TGFb inhibitor
COc1ccccc1NC1=C(Cl)C(=O)N(C2CCCCC2)C1=O | 0 | 0 | 18µM | 0 | 26µM | ?
O=C(C[N+]1(CC#Cc2ccccc2)CCCCC1)c1ccc(Cl)cc1 | 0 | 0 | 12µM | -57 | 3.7µM | 0
OC(c1cc(F)cc(Cl)c1)c1ncc(-c2ccc3ccccc3c2)[nH]1 (centres undefined) | - | 0 | 18µM | 0 | 13µM | 18µM
CCOc1ccc(C2C(C(N)=O)=C(C)Nc3nc(SCc4ccccc4F)nn32)cc1 (centres undefined) | 0 | 0 | 0 | - | 0 | 0
C[C@@H]1CN([C@@H](C)CO)C(=O)CCCn2nncc2CO[C@@H]1CN(C)S(=O)(=O)c1ccc2ccccc2c1 | - | 0 | ? | ? | 0 | 0
COc1cc(C2Nc3ccc4ncccc4c3C3=C2C(=O)CCC3)cc(OC)c1O (centres undefined) | 0 | 0 | 5.2µM | 0 | 5.2µM | 0
CN(C)c1ccc(C(CNC(=O)c2ccc(C(C)(C)C)cc2)N2CCOCC2)cc1 (centres undefined) | 0 | 0 | 16µM | - | 21µM | 0
CC(C)CS(=O)(=O)c1oc(-c2ccc(F)cc2)nc1S(=O)(=O)c1ccccc1 | 0 | 7.1µM | 0.41µM | - | 0.46µM | 3.2µM
CCOc1ccc(Br)cc1C(=O)Nc1ccc(C(=O)NCC(C)C)cc1 | 0 | 0 | 10.3µM | 0 | ? | 0
COc1cc(CC2COC(=O)C2(O)Cc2ccc(O)c(OC)c2)ccc1O (centres undefined) | - | 0 | 12µM | 0 | 9.2µM | 0
O=C(Cn1cnnn1)N[C@@H]1C(=O)N2C(C(=O)O)=C(CSc3nncs3)CS[C@H]12 | - | - | 0 | - | 0 | -
CCc1ccc(NC(=O)C(=O)NCCc2sc3nc(-c4ccc(OC)cc4)nn3c2C)cc1 | 0 | 0 | 0 | - | 0 | 0
CCOC(=O)Cn1nnnc1CN(CCc1ccccc1)Cc1cc2cc(CC)ccc2[nH]c1=O | 0 | 0 | 18.4µM | 0 | ? | ?
COc1ccc(NC(=S)N2CCC(C(=O)c3ccc(C)cc3)CC2)c(OC)c1 | 0 | 0 | 13µM | 0 | 9.2µM | 0
COc1cc(/C=C/c2nc(N)nc(-c3ccccc3O)n2)cc(OC)c1OC | 0 | 0 | ? | 0 | 10.3µM | 0
CCc1ccccc1N(CC)C(=O)c1cn(CC)c(=O)c2cc(OC)c(OC)cc12 | 0 | 0 | ? | 0 | 21µM | 0
CC/C=C\C[C@H]1C(=O)CC[C@@H]1CC(=O)O | 0 | - | 0 | - | 0 | -
O=C(c1cnn2c(C(F)(F)F)cc(-c3cccs3)nc12)N1CCN(Cc2ccccc2)CC1 | 0 | 0 | ? | ? | 14.6µM | 0
COc1ccc([C@H]2/C=C\CN(S(=O)(=O)c3cccc4cccnc34)[C@@H](C)C(=O)N2Cc2ccc(F)cc2)cc1 | - | 0 | 18.4µM | 0 | 14.6µM | ?
CCOC(=O)c1c(NC(=O)CSc2nc(-c3ccc(OC)cc3)cc(C(F)(F)F)n2)sc(C)c1C | 0 | 0 | ? | - | ? | 0
CC[C@@H]1/C=C(\C)C[C@H](C)C[C@H](OC)[C@H]2O[C@@](O)(C(=O)C(=O)N3CCCC[C@H]3C(=O)O[C@H](/C(C)=C/[C@@H]3CC[C@@H](O)[C@H](OC)C3)[C@H](C)[C@@H](O)CC1=O)[C@H](C)C[C@@H]2OC | 0 | - | - | - | - | -
COc1cccc(NC(=O)CCNC(=O)Cn2cnc3ccccc3c2=O)c1 | 0 | 0 | 0 | - | 0 | 0
CC(C)c1ccc(Nc2c(-c3ccc(N4CCOCC4)cc3)nc3ncccn23)cc1 | 0 | 0 | 0 | - | 0 | ?
Cc1cccc(C(=O)N[C@H](C(=O)Nc2nc(C)cs2)C(C)C)c1 | 0 | 0 | 8.2µM | 0 | 7.31µM | 0
CCn1ncc([C@@H]2C[C@H]3CN(Cc4ccccc4C)C(=O)[C@]34CCCN24)c1C | 0 | 0 | 0 | 0 | 0 | 0
SMILES | TDP1 block | HepG2 viability | DT40 TDP1 CPT | IL1B secr inh | TDP1 cell noCPT | TGFb inhibitor
CCCN(CC1CC1)C(=O)COC(=O)c1oc2ccc(OCC)cc2c1C | 0 | 0 | 0 | 0 | 6.5µM | ?
COc1ccc(Br)cc1CNC(=O)CCSCc1ccc(C)cc1 | 0 | 0 | 0 | - | ? | ?
CN(c1ccccc1)S(=O)(=O)c1cccc(C(=O)N2CCCCCC2)c1 | 0 | 0 | 16µM | 0 | 21µM | 0
CCOC(=O)c1nc(Nc2ccccc2CC)c2ccccc2n1 | - | 0 | ? | 0 | 18.4µM | 0
Cc1ccccc1CNC(=O)c1cc2cc(S(=O)(=O)N3CCCCC3)ccc2n1C | 0 | 0 | ? | - | 18µM | 0
CCc1nc2nc(C)c(NS(=O)(=O)c3ccc(C4CCCCC4)cc3)c(=O)n2[nH]1 | 0 | 0 | 0 | 0 | 0 | 0
CCN(CC)CCCNc1oc(/C=C/c2ccc(OC)c(OC)c2)nc1C#N | 0 | 0 | 0 | - | ? | 0
CCOC(=O)c1ccc(NC(=O)CSC2=NN3CCCC(=O)N=C3S2)cc1 | 0 | 0 | 20.6µM | 0 | ? | 0
Cc1c(C(=O)N2CCN(C(c3ccccc3)c3ccccc3)CC2)oc2ccccc12 | 0 | 0 | 16.4µM | 0 | ? | ?
CCOC(=O)C1CCCN(C(=O)c2ccc3[nH]c4c(c3c2)CC(C)CC4)C1 (centres undefined) | 0 | 0 | 0 | 0 | ? | 0
O=C(CN(Cc1ccccc1Cl)C(=O)Cn1nnc(-c2cccs2)n1)NCC1CCCO1 (centres undefined) | 0 | 0 | 0 | 0 | 0 | ?
CSCc1cc(N(C)c2ccccc2)nc(-c2ccccn2)n1 | - | 0 | 2.9µM | 0 | 4.6µM | 0
O=c1c2cc(N3CCOCC3)ccc2[nH]c(=S)n1CCCN1CCN(c2ccccc2F)CC1 | 0 | - | - | - | - | -
COc1ccccc1C(=O)NC(CCSC)C(=O)NNC(=O)C(C)Oc1ccccc1F (centres undefined) | 0 | 0 | 0 | 0 | ? | 0
Cc1ccc(S(=O)(=O)c2nnn(CC(=O)Nc3ccccc3C)c2N)cc1C | 0 | 0 | ? | - | 14.6µM | 0
Cc1ccc(OCC(=O)Nc2c(C)nn(-c3ccccc3)c2C)c(Br)c1 | 0 | 0 | ? | ? | 23µM | ?
COc1ccc(-c2c(C)nn3c4c(cnc23)C(=O)CC(c2ccc(C)cc2)C4)cc1 (centres undefined) | 0 | 0 | 0 | - | 0 | 0
CCCOc1ccc2oc(=O)c3c(c2c1)CCCN3C(=O)CN1CCc2ccccc2C1 | 0 | 0 | ? | 0 | 23µM | 0

Screening results (PubChem BioAssay)
